Experimental data from publication PMC3218832.

Tests used:
Experiment in all cases: protein binding microarray; high values mean tight binding
Details in all cases: dsDNA, one strand shown
RELARELA (p65 homodimer) = RELARELA (p65 homodimer) (Homo sapiens, UniProt Q04206 1-307)
p50p50 homodimer = p50p50 homodimer (Homo sapiens, UniProt P19838 7-356)
p52p52 homodimer = target: T1, p52p52 homodimer (Homo sapiens, UniProt Q00653 4-332)
T1 sequence: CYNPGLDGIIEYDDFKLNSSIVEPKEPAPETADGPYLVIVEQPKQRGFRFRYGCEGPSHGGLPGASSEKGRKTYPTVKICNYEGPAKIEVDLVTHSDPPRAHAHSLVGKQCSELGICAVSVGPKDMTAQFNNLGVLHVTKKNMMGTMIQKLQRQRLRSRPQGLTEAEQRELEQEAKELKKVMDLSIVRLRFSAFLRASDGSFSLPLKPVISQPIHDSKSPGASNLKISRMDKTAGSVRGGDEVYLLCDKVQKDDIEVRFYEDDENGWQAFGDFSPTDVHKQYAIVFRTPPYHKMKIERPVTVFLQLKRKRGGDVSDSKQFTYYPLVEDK

[1] = target: RELA (p65) subunit of heterodimer;p50 subunit (Homo sapiens;Homo sapiens, UniProt Q04206;P19838 1-307;7-356)
Chain of RELA (p65) subunit of heterodimer;p50 subunit (Q04206 1-307, chain 1 of 2): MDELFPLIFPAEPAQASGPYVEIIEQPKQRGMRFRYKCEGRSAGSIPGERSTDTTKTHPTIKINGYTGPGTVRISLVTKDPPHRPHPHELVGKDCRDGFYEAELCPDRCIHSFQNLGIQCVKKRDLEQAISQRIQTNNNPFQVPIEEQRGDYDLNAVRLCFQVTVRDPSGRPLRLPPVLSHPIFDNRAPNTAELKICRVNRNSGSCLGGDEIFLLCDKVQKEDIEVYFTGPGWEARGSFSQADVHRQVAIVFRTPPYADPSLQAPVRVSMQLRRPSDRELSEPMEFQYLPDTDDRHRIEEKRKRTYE
Chain of RELA (p65) subunit of heterodimer;p50 subunit (P19838 7-356, chain 2 of 2): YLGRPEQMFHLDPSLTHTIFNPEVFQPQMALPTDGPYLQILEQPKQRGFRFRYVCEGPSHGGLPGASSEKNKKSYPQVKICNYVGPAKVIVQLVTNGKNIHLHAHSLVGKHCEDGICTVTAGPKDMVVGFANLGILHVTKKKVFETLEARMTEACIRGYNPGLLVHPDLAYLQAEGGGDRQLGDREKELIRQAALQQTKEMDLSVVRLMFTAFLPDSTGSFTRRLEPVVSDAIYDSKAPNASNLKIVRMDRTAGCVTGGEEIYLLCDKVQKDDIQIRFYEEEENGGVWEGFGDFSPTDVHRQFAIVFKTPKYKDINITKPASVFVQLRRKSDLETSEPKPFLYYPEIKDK

[2] = target: RELA (p65) subunit of heterodimer;p52 subunit (Homo sapiens;Homo sapiens, UniProt Q04206;Q00653 1-307;4-332)
RELB subunit;p50 subunit = RELB subunit;p50 subunit (Homo sapiens;Homo sapiens, UniProt Q01201;P19838 120-401;7-356)
RELB subunit;p52 subunit = target: T2, RELB subunit;p52 subunit (Homo sapiens;Homo sapiens, UniProt Q01201;Q00653 120-401;4-332)
T2 sequence 1: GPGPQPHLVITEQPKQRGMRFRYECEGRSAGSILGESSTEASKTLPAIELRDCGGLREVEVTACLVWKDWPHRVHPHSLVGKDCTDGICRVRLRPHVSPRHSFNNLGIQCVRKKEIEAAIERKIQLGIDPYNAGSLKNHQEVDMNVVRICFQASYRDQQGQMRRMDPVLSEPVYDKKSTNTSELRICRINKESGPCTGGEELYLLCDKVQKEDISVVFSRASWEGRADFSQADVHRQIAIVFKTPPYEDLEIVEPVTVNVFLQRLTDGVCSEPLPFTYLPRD
T2 sequence 2: T1 sequence

[3] = target: C-Rel subunit;p50 subunit (Homo sapiens;Homo sapiens, UniProt Q04864;P19838 1-285;7-356)
[4] = target: T3, C-Rel subunit;p52 subunit (Homo sapiens;Homo sapiens, UniProt Q04864;Q00653 1-285;4-332)
T3 sequence 1: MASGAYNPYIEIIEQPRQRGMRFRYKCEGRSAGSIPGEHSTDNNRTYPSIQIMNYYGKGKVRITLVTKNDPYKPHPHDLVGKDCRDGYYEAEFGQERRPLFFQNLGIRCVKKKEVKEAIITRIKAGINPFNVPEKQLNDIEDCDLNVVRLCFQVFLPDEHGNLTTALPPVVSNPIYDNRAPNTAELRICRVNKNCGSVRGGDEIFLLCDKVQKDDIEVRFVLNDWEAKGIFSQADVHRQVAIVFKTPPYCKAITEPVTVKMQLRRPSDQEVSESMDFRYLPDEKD
T3 sequence 2: T1 sequence

Chain of RELARELA (p65 homodimer) (Q04206 1-307): as the sequence (Q04206 1-307, chain 1 of 2) above
Chain of p50p50 homodimer (P19838 7-356): as the sequence (P19838 7-356, chain 2 of 2) above

Sequence	binding signal (RELARELA (p65 homodimer)) [z-score]	binding signal (p50p50 homodimer) [z-score]	binding signal (p52p52 homodimer) [z-score]	binding signal [1] [z-score]	binding signal [2] [z-score]	binding signal (RELB subunit;p50 subunit) [z-score]	binding signal (RELB subunit;p52 subunit) [z-score]	binding signal [3] [z-score]	binding signal [4] [z-score]
AAGAGATCCCT	-0.452	-0.0204	-0.142	-0.376	-0.411	0.117	-0.279	-0.41	-0.484
AAAGGAACCCC	-0.25	0.367	0.122	0.18	0.127	0.118	0.351	0.41	0.175
AAGGAGCTCCC	-0.693	-0.999	-0.562	-0.64	-0.893	-0.741	-0.874	-0.927	-0.843
AAATACGTCCC	0.519	0.264	0.547	0.144	0.183	0.285	0.334	0.368	-0.029
AGGAAGCCCCC	0.317	1.14	1.3	1.61	1.31	1.03	1.07	1.09	1.7
GGGATGCCCCT	1.02	0.778	2.65	1.78	2.07	1.74	1.82	1.22	2.2
AGGGGACTCCC	1.57	0.939	2.92	2.01	2.28	1.82	2.3	1.9	2.77
CAATTCGTCCC	0.717	0.108	0.533	-0.0179	0.123	0.362	0.547	0.479	0.00577
AGGTGCACCCC	-0.368	0.235	0.492	0.0923	0.549	0.107	0.61	-0.0192	0.815
GAAGGCTCCCT	-0.795	-1.03	-0.473	-0.74	-0.784	-0.594	-0.67	-1.02	-0.773
AAGGACTCCCC	0.78	0.758	0.493	0.844	0.665	0.692	0.442	0.76	0.388
GAGGTTGCCCT	-0.221	-1.5	-0.704	-0.605	-0.676	-0.817	-0.624	-0.77	-0.503
AGAGAGGTCCT	0.413	-1.58	-0.36	-0.866	-0.592	-0.624	-0.363	-1.31	-0.537
CAAGAGTCCCC	0.465	1.31	1.01	1.4	1.06	1.44	1.28	0.916	0.77
GGGGGAACCCC	2.66	1.15	3.25	2.25	3.23	2.62	2.86	2.58	3.54
